# Laboratory results published in PubChem BioAssay (EPA / NIEHS).
# Records with an inconclusive call do not appear. Active and inactive are the calls of the source. The calls were made as follows: active = hit-call score of the fitted dose curve at least 0.9, where 1 is the maximum; inconclusive = response in the unintended direction; inactive = score below 0.9.
# Assays:
# PPP2CA (gene 5515) = PPP2CA (gene 5515) (UniProt P67775); assay: NVS_ENZ_hPPP2CA: NovaScreen (NVS) Enzymatic Assay for human Protein Phosphatase 2 Aatalytic subunit Alpha (PPP2CA) (AID 2283199)
# Sequence of PPP2CA (gene 5515) (P67775 whole entry, looked up): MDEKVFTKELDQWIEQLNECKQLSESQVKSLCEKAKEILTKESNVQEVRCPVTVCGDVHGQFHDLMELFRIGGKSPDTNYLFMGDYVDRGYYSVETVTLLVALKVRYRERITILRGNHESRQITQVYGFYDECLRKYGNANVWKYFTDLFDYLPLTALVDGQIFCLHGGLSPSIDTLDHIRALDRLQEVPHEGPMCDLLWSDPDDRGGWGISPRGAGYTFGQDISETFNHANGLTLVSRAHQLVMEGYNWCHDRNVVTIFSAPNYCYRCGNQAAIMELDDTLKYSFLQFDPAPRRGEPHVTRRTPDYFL
# Experimental: NVS_ENZ_hPPP2CA is a biochemical, single-readout assay that uses extracted gene-proteins in a cell-free assay. Measurements were taken 1.33 hours after chemical dosing in a 384-well plate.NVS_ENZ_hPPP2CA is one of one assay component(s) measured or calculated from the NVS_ENZ_hPPP2CA assay. It is designed to make measurements of enzyme activity, a form of enzyme reporter, as detected with fluorescence intensity signals by Fluorescence and electrophoretic mobility shift technology.Data from the assay component NVS_ENZ_hPPP2CA was analyzed into 1 assay endpoint. This assay endpoint, NVS_ENZ_hPPP2CA, was analyzed in the positive analysis fitting direction relative to DMSO as the negative control and baseline of activity. Using a type of enzyme reporter, loss-of-signal activity can be used to understand changes in the enzymatic activity as they relate to the gene PPP2CA. Furthermore, this assay endpoint can be referred to as a primary readout, because this assay has produced multiple assay endpoints where this one serves a enzymatic activity function. To generalize the intended target to other relatable targets, this assay endpoint is annotated to the phosphatase intended target family, where the subfamily is serine/threonine phosphatase. […]
# [1] = target: Serine/threonine-protein phosphatase PP1-alpha catalytic subunit (Homo sapiens) (UniProt P62136); assay: NVS_ENZ_hPPP1CA: NovaScreen (NVS) Enzymatic Assay for human Protein Phosphatase 1 Aatalytic subunit Alpha (PPP1CA) (AID 2283200)
# Sequence of Serine/threonine-protein phosphatase PP1-alpha catalytic subunit (Homo sapiens) (P62136 whole entry, looked up): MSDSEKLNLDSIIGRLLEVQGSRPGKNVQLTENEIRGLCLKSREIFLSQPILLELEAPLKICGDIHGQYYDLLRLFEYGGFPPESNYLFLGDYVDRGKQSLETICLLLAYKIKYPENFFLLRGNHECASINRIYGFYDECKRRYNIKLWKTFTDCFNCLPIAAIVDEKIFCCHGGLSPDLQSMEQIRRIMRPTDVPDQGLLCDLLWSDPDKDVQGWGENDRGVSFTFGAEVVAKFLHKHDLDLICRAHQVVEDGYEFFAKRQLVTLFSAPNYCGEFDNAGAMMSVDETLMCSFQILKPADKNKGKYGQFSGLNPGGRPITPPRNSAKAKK
# Experimental: NVS_ENZ_hPPP1CA is a biochemical, single-readout assay that uses extracted gene-proteins in a cell-free assay. Measurements were taken 1.33 hours after chemical dosing in a 384-well plate.NVS_ENZ_hPPP1CA is one of one assay component(s) measured or calculated from the NVS_ENZ_hPPP1CA assay. It is designed to make measurements of enzyme activity, a form of enzyme reporter, as detected with fluorescence intensity signals by Fluorescence and electrophoretic mobility shift technology.Data from the assay component NVS_ENZ_hPPP1CA was analyzed into 1 assay endpoint. This assay endpoint, NVS_ENZ_hPPP1CA, was analyzed in the positive analysis fitting direction relative to DMSO as the negative control and baseline of activity. Using a type of enzyme reporter, loss-of-signal activity can be used to understand changes in the enzymatic activity as they relate to the gene PPP1CA. Furthermore, this assay endpoint can be referred to as a primary readout, because this assay has produced multiple assay endpoints where this one serves a enzymatic activity function. To generalize the intended target to other relatable targets, this assay endpoint is annotated to the phosphatase intended target family, where the subfamily is serine/threonine phosphatase.
# Binding assays used specific radioligands (tritiated, iodinated) with non-radioactive competitive displacement ligands in agonist or antagonist protocols (as indicated) and various reference compounds and inhibitors to titrate specific binding to receptors and transporters. Most enzyme assays (CYPs, kinases, phosphatases, proteases, HDACs) used recombinant protein and specific substrates (fluorescence mostly, some colorimetric and radioactive) and inhibitors, followed by a biochemical separation of substrate and product. All assays for the biochemical HTS were initially run in duplicate at a single concentration (10 uM for CYP450 assays and 25 uM for all others). Assay-chemical combinations meeting a pre-defined threshold (e.g., 30% inhibition and other criteria defined below) were then run in singleton concentration-response format with maximum concentration of 20 uM for CYPs and 50 uM for all others. Each assay was run with positive and negative controls, and concurrent controls on every plate. The follow-up (secondary) screen tested active chemical-pairs in concentration series, as well as a few additional assays not tested in the primary screen, some selected negative inactives, and several cases re-run in the concentration series for confirmatory purposes.
# [2] = target: human Phosphodiesterase 5 (PDE5), PDE5A (gene 8654) (UniProt O76074); assay: NVS_ENZ_hPDE5: NovaScreen (NVS) Enzymatic Assay for human Phosphodiesterase 5 (PDE5) (AID 2283194)
# Procedure, shortened: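 Screening began in duplicate at 25 uM, with actives taken into concentration-response. Enzyme activity of recombinant PDE5 toward its substrate was measured at 1 h by fluorescence mobility-shift detection, relative to DMSO controls.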
# [3] = target: human Protein Tyrosine Phosphatase Non-receptor Type 1 (PTPN1), PTPN1 (gene 5770) (UniProt P18031); assay: NVS_ENZ_hPTPN1: NovaScreen (NVS) Enzymatic Assay for human Protein Tyrosine Phosphatase Non-receptor Type 1 (PTPN1) (AID 2283201)
# Sequence of human Protein Tyrosine Phosphatase Non-receptor Type 1 (PTPN1), PTPN1 (gene 5770) (P18031 whole entry, looked up): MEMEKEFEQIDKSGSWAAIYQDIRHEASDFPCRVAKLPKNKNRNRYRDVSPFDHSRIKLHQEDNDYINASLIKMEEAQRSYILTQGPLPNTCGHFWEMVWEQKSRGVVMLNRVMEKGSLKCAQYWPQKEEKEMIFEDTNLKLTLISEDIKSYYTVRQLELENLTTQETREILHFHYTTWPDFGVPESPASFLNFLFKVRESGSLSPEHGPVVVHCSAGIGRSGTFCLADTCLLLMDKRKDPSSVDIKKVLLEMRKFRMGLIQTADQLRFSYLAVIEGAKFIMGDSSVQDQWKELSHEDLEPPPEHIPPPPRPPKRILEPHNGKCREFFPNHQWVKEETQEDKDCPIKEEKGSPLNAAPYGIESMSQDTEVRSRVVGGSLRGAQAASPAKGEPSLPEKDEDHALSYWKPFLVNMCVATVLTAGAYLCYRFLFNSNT
# Procedure, shortened: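 Chemicals were first tested in duplicate at 25 uM, and those passing threshold went on to singleton concentration series topping at 50 uM. Recombinant enzyme, specific substrate, product separated by mobility shift, fluorescence read at 1.33 h; activity loss relative to DMSO.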
# [4] = target: Tyrosine-protein phosphatase non-receptor type 11 (Homo sapiens) (UniProt Q06124); assay: NVS_ENZ_hPTPN11: NovaScreen (NVS) Enzymatic Assay for human Protein Tyrosine Phosphatase Non-receptor Type 11 (PTPN11) (AID 2283202)
# Sequence of Tyrosine-protein phosphatase non-receptor type 11 (Homo sapiens) (Q06124 whole entry, looked up): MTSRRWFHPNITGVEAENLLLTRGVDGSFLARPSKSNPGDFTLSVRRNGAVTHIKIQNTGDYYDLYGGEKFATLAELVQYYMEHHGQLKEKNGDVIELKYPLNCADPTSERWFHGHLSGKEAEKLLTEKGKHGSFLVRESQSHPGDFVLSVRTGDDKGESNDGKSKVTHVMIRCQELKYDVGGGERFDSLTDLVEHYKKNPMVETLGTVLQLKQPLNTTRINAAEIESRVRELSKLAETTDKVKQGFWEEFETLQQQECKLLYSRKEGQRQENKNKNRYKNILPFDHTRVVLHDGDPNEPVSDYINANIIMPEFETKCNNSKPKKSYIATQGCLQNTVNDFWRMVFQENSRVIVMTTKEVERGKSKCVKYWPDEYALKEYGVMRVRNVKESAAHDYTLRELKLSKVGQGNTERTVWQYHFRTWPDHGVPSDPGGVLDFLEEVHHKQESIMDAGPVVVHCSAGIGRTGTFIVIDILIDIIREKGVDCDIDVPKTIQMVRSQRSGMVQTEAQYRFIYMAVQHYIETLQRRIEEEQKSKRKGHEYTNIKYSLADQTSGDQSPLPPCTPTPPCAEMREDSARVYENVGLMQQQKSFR
# Procedure, shortened: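 Compounds first tested in duplicate at 25 uM; those reaching ~30% inhibition rerun in singleton concentration-response, top 50 uM. Phosphatase activity measured after 0.5 h by fluorescence with mobility-shift separation, relative to DMSO.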
# [5] = target: human Phosphodiesterase 10 (PDE10), PDE10A (gene 10846) (UniProt Q9Y233); assay: NVS_ENZ_hPDE10: NovaScreen (NVS) Enzymatic Assay for human Phosphodiesterase 10 (PDE10) (AID 2283195)
# Sequence of human Phosphodiesterase 10 (PDE10), PDE10A (gene 10846) (Q9Y233 whole entry, looked up): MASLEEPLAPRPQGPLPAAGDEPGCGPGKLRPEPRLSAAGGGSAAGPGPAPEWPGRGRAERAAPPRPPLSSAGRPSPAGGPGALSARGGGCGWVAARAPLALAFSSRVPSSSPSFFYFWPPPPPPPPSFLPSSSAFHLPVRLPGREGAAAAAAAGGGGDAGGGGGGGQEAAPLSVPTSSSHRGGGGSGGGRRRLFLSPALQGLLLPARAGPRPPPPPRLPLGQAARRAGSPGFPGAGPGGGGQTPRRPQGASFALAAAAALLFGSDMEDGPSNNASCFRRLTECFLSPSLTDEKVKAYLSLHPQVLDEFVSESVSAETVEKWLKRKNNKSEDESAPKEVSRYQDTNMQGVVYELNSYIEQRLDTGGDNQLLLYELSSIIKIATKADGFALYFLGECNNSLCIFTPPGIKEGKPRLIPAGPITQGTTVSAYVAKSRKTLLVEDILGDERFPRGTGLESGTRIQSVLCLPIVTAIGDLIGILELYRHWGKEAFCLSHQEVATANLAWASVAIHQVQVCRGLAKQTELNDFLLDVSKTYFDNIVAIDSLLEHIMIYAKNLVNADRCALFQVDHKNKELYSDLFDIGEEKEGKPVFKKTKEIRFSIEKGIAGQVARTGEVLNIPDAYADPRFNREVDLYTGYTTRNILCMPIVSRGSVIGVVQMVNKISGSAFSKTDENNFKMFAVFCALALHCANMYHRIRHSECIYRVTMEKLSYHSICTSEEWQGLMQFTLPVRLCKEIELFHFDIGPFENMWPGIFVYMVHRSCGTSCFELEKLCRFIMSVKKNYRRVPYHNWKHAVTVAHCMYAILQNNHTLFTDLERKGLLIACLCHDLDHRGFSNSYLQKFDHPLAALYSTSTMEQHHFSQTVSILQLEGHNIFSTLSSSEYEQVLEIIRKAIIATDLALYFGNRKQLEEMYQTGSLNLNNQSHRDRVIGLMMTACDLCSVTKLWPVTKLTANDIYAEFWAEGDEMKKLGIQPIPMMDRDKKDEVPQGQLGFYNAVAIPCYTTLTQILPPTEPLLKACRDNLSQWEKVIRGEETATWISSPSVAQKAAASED
# Procedure, shortened: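 Fluorescence readout after mobility-shift separation of substrate and product, 1 h reaction with recombinant human enzyme. Single-concentration duplicates at 25 uM, then concentration-response up to 50 uM for chemicals reaching threshold; DMSO baseline.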
# [6] = target: human Phosphoinositide 3-kinase alpha (PI3Ka), PIK3CA (gene 5290) (UniProt P42336); assay: NVS_ENZ_hPI3Ka: NovaScreen (NVS) Enzymatic Assay for human Phosphoinositide 3-kinase alpha (PI3Ka) (AID 2283196)
# Sequence of human Phosphoinositide 3-kinase alpha (PI3Ka), PIK3CA (gene 5290) (P42336 whole entry, looked up): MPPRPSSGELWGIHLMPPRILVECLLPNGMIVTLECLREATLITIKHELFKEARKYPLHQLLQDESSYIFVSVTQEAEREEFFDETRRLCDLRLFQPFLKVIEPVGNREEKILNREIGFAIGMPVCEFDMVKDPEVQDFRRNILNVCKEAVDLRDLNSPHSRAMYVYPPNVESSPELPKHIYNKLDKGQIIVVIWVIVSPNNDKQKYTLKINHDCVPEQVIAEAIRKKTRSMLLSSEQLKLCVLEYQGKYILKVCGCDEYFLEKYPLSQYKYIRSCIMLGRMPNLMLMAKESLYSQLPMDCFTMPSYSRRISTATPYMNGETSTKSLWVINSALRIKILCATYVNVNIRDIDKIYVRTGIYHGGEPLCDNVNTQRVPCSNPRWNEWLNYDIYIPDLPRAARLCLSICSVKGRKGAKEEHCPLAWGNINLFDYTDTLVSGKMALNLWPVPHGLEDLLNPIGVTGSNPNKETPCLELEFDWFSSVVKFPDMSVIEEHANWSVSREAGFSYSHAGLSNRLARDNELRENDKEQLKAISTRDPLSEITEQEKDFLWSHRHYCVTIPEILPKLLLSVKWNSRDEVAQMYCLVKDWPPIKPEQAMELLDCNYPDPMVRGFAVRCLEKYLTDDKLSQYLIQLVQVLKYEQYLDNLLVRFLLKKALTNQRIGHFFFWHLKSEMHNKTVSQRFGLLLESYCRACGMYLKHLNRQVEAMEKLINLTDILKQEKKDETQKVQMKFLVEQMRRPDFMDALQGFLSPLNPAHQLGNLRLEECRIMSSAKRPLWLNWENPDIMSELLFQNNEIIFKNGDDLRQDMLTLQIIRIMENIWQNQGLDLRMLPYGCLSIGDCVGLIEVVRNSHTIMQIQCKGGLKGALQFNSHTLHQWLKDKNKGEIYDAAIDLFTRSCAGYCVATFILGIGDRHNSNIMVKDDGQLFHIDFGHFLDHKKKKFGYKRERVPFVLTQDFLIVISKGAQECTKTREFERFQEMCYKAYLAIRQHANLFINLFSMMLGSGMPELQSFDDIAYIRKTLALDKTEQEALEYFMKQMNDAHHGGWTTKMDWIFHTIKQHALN
# Procedure, shortened: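 Fluorescence/mobility-shift readout of substrate conversion by recombinant enzyme, 1 h post-dosing. Primary screen in duplicate at 25 uM; actives (e.g. ≥30% inhibition) retested in singleton concentration-response, top concentration 50 uM.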
# [7] = target: human Protein Phosphatase, Mg2+/Mn2+ Dependent 1A (PPM1A), PPM1A (gene 5494) (UniProt P35813); assay: NVS_ENZ_hPPM1A: NovaScreen (NVS) Enzymatic Assay for human Protein Phosphatase, Mg2+/Mn2+ Dependent 1A (PPM1A) (AID 2283198)
# Sequence of human Protein Phosphatase, Mg2+/Mn2+ Dependent 1A (PPM1A), PPM1A (gene 5494) (P35813 whole entry, looked up): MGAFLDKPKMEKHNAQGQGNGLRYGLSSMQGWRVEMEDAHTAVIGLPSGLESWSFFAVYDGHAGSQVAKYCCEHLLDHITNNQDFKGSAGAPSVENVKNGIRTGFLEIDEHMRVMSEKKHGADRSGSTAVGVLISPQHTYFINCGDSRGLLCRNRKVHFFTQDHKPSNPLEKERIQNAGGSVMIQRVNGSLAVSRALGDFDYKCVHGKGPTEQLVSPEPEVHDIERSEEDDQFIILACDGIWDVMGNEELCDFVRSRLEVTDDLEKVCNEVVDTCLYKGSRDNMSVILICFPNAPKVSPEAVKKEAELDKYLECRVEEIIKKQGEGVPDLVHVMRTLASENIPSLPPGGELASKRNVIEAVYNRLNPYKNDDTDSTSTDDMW
# Procedure, shortened: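 Primary screen in duplicate at 25 uM, with actives then titrated to a maximum of 50 uM. Recombinant PPM1A dephosphorylation of fluorescent substrate measured at 1 h, with substrate and product separated by mobility shift; inhibition fitted against DMSO.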
# [8] = target: cAMP-dependent protein kinase catalytic subunit alpha (Homo sapiens) (UniProt P17612); assay: NVS_ENZ_hPKA: NovaScreen (NVS) Enzymatic Assay for human Protein Kinase A (PKA) (AID 2283192)
# Procedure, shortened: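 Cell-free kinase activity read by fluorescence after mobility-shift separation of substrate and product, 1 h post-dosing. Single-concentration duplicate screen (25 uM) preceded singleton concentration series (top 50 uM); loss of signal versus DMSO.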
# [9] = target: human Phosphatase and Tensin Homolog (PTEN), PTEN (gene 5728) (UniProt P60484); assay: NVS_ENZ_hPTEN: NovaScreen (NVS) Enzymatic Assay for human Phosphatase and Tensin Homolog (PTEN) (AID 2283203)
# Sequence of human Phosphatase and Tensin Homolog (PTEN), PTEN (gene 5728) (P60484 whole entry, looked up): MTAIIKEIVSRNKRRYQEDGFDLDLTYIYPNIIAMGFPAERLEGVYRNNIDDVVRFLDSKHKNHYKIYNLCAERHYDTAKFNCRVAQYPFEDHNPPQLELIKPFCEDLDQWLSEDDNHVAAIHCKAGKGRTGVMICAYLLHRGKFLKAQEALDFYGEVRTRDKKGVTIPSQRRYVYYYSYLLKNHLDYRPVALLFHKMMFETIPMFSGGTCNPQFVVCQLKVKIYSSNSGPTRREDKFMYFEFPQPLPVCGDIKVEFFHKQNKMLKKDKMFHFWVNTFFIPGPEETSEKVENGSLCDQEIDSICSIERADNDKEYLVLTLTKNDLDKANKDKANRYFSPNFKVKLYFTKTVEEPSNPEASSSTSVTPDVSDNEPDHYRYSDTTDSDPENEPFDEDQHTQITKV
# Procedure, shortened: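 Loss of fluorescent product signal after mobility-shift separation reports PTEN activity, recombinant human enzyme, 1 h after compound addition. Single 25 uM duplicate screen, then concentration-response on actives; DMSO baseline.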
compound,measurement,setting,value
Cc1cc(-c2ccc(N)c(C)c2)ccc1N,outcome,PPP2CA (gene 5515),inactive
same,outcome,[1],inactive
Oc1c(Cl)c(Cl)c(Cl)c(Cl)c1Cl,outcome,[2],inactive
Oc1ccc(C(c2ccc(O)cc2)(C(F)(F)F)C(F)(F)F)cc1,outcome,[3],inactive
same,outcome,[4],inactive
CCCN(CCC)N=O,outcome,[2],inactive
CC(C)C(=O)OCC(C)(C)C(OC(=O)C(C)C)C(C)C (stereo not given),outcome,[2],inactive
same,outcome,[5],inactive
same,outcome,[6],inactive
same,outcome,[1],inactive
Clc1ccc(C(c2ccccc2Cl)C(Cl)(Cl)Cl)cc1 (stereo not given),outcome,[7],inactive
same,outcome,[1],inactive
O=C(O)C(F)(F)C(F)(F)C(F)(F)C(F)(F)C(F)(F)C(F)(F)C(F)(F)C(F)(F)F,outcome,[8],inactive
same,outcome,[2],inactive
same,outcome,[3],inactive
same,outcome,[9],inactive
CCOCCOC(C)=O,outcome,[3],inactive
O=C(O)C(F)(F)C(F)(F)C(F)(F)C(F)(F)C(F)(F)F,outcome,[5],inactive
same,outcome,[3],inactive
same,outcome,[4],inactive
same,outcome,[9],inactive
ClC(Cl)=C(c1ccc(Cl)cc1)c1ccc(Cl)cc1,outcome,[2],inactive
NS(=O)(=O)C(F)(F)C(F)(F)C(F)(F)C(F)(F)C(F)(F)C(F)(F)C(F)(F)C(F)(F)F,outcome,[7],inactive
CC1=C2C[C@H]3[C@@H](CC=C4C[C@@H](O)CC[C@@]43C)[C@@H]2CC[C@]12O[C@@H]1C[C@H](C)CN[C@H]1[C@H]2C,outcome,[8],inactive
same,outcome,[5],inactive
same,outcome,[6],inactive
same,outcome,[3],inactive
same,outcome,[4],inactive
ClC1=C(Cl)[C@]2(Cl)[C@@H]3[C@@H](Cl)[C@H]4O[C@H]4[C@@H]3C1(Cl)C2(Cl)Cl,outcome,[1],inactive
Cc1cc2c3c(c1)C(c1ccccc1)=N[C@@H](NC(=O)c1ccncc1)C(=O)N3CC2,AC50,[2],3.87 µM (active)
same,AC50,[5],5.66 µM (active)
same,outcome,[7],inactive
C=CC(N)=O,outcome,[7],inactive
C[C@]12CCC(=O)C=C1CC[C@@H]1[C@@H]2CC[C@]2(C)C(=O)CC[C@@H]12,AC50,[2],12.3 µM (active)
CCNc1nc(NC(C)C)nc(SC)n1,AC50,[2],17.4 µM (active)
O=C(O)C(F)(F)C(F)(F)C(F)(F)C(F)(F)C(F)(F)C(F)(F)C(F)(F)C(F)(F)C(F)(F)F,AC50,[1],43.3 µM (active)
Cc1cccc([N+](=O)[O-])c1,outcome,[1],inactive
same,outcome,[9],inactive
CCC(C)c1cc([N+](=O)[O-])cc([N+](=O)[O-])c1O (stereo not given),outcome,[7],inactive
CCC(C)(c1ccc(O)cc1)c1ccc(O)cc1,outcome,[2],inactive
N#Cc1ccc(N(CC(N)=O)CC(F)(F)F)cc1C(F)(F)F,outcome,[2],inactive
O=S(=O)(O)C(F)(F)C(F)(F)C(F)(F)C(F)(F)C(F)(F)C(F)(F)F,outcome,[2],inactive
same,outcome,[5],inactive
same,outcome,[9],inactive
Cc1ccc(O)c(C)c1,AC50,[2],37.4 µM (active)
